Results taken from ChEMBL document CHEMBL4513146, “CO-ADD screening of Karazin Kharkiv National University (Ukraine) compounds”.
Measured potencies and affinities stand elsewhere.

Legend:
[1] = system: Klebsiella pneumoniae; details: Concentration 32 ug.mL-1;; ASSAY_TEST Inhibition of Bacterial Growth; detection method Absorption (OD600); MEDIA CAMHB; plate type 384well; NBS; CORNING #3640; time 18 hr
[2] = system: Candida albicans; details: Concentration 32 ug.mL-1; ASSAY_TEST Inhibition of Fungal Growth; detection method Absorption (OD530)
[3] = system: Cryptococcus neoformans; details: Concentration 32 ug.mL-1; ASSAY_TEST Inhibition of Fungal Growth; detection method Resazurin; Absorption (OD600-OD570); plate type 384well; NBS; CORNING #3640

Row | Structure (SMILES) | Inhibition [1] [%] | Inhibition [2] [%] | Inhibition [3] [%]
1 | Cc1cc2nn(CC(=O)Nc3cc(F)cc(F)c3)c(=O)n2c(Nc2ccccc2C)n1 | 6.94 | 0.1 | -12.73
2 | CC(C)c1nnc2c(=O)n(CC(=O)Nc3ccc(Br)cc3F)c3ccccc3n12 | 12.63 | 1.97 | -15.71
3 | Cc1ccc(Cl)cc1N1CCN(C(=O)CCc2nnc3c4cc(-c5ccccc5)nn4ccn23)CC1 | 5.47 | 0.3 | -6.62
4 | O=c1c2nnc(SCc3cccc(C(F)(F)F)c3)n2ccn1-c1ccc(Br)cc1 | 4 | 27.57 | -8.16
5 | CCC(Sc1nnc2c(=O)n(-c3cccc(OC)c3)ccn12)C(=O)Nc1cc(C)ccc1C (stereo not given) | 11.08 | 1.67 | -10.57
6 | CC(C)Cn1c(=O)c2ccc(C(=O)NC3CCCC3)cc2n2c(=O)n(CC(=O)NC3CCCCC3)nc12 | 4.14 | -1.41 | -14.36
7 | O=C(CSc1nc2ccccc2n2cnnc12)Nc1cc(C(F)(F)F)ccc1Cl | 4.72 | 15.89 | -19.78
8 | COc1cc(OC)c(NC(=O)Cn2nc3c(Sc4cccc(C)c4)nccn3c2=O)cc1Cl | 10.68 | 47.09 | -23.34
9 | CC1CCN(C(=O)Cn2nc3n(Cc4ccco4)c(=O)c4sccc4n3c2=O)CC1 | 6.19 | 0.21 | -13.38
10 | O=C(Cn1nc2nc(Nc3ccc(F)cc3)ccn2c1=O)NCC1CCCO1 (stereo not given) | 12.02 | 1.89 | -8.84
11 | CCOc1ccc(C(=O)Cn2nc3n(Cc4ccccc4OC)c(=O)c4sccc4n3c2=O)cc1 | 8.36 | 6.12 | -29.81
12 | O=C(CCc1nnc2c(N3CCCCC3)nc3ccccc3n12)NCc1ccc(F)cc1 | 6.52 | 8.78 | -23.71
13 | CCOc1ccc(NC(=O)Cn2nc3c4cc(-c5ccc(C)c(C)c5)nn4ccn3c2=O)cc1 | 8.27 | 0.04 | -13.03
14 | Cc1cc(NC(=O)CSc2nc3ccccc3n3cnnc23)ccc1Br | 14.4 | 4.71 | -40.95
15 | Cc1ccc(-c2cc3c4nn(CC(=O)Nc5ccc(C)c(Cl)c5)c(=O)n4ccn3n2)cc1C | 10.5 | 8.38 | -8.69
16 | CCc1nnc2c(S(=O)(=O)N(Cc3cc(F)cc(F)c3)c3ccccc3)cccn12 | 9.94 | 6.55 | -7.12
17 | O=S(=O)(c1ccc2nncn2c1)N(Cc1ccccc1F)c1ccc(F)c(F)c1 | -0.52 | 1.44 | -2.71
18 | COc1ccc(NC(=O)CSc2nnc3c(=O)n(-c4ccccc4OC)ccn23)cc1Cl | 12.69 | 3.75 | -12.03
19 | COC(=O)c1ccc(NC(=O)Cn2nc3ccc(C(=O)NCc4ccccc4)cn3c2=O)cc1 | 7.68 | 0.61 | -23.41
20 | COc1ccc(C(C)NC(=O)CCc2nnc3ccc(-c4ccc(C)cc4)nn23)cc1OC (stereo not given) | 15.87 | 8.51 | -54.1
21 | COC(=O)c1ccc(CN(c2ccc(Cl)cc2)S(=O)(=O)c2ccc3nncn3c2)o1 | 0.53 | -1.37 | -1.27
22 | COc1ccc(-c2cc3c4nnc(SCC(=O)Nc5ccc(C#N)cc5)n4ccn3n2)cc1 | 5.83 | 1.48 | -17.71
23 | Cc1ccc(Oc2nc3ccccc3n3c(=O)n(CC(=O)Nc4ccc5c(c4)OCO5)nc23)cc1 | 4.57 | 10.98 | -25.85
24 | Cc1cc(C)cc(Nc2nc(C)cc3nn(CC(=O)NC4CCCC4)c(=O)n23)c1 | 17.93 | 3.67 | -8.76
25 | O=C(Cn1nc2c3sc(N4CCCC4)nc3ncn2c1=O)Nc1ccc(C(F)(F)F)cc1 | 13.17 | 1.98 | -9.31

Row | Structure (SMILES) | Inhibition [1] [%] | Inhibition [2] [%] | Inhibition [3] [%]
26 | Cc1nnc2c(S(=O)(=O)N(Cc3ccccc3F)c3ccc(C(C)C)cc3)cccn12 | 0.43 | 0.44 | -4.75
27 | Cc1ccc(NC(=O)Cn2c(=O)c3nnc(C)n3c3ccccc32)cc1C | 6.79 | 0.69 | -4.45
28 | CCc1ccc(NC(=O)Cn2nc3ccc(SC(C)(C)C)nn3c2=O)cc1 | 14.6 | 4.19 | -17.5
29 | O=S(=O)(c1ccc2nncn2c1)N(Cc1ccccc1)c1ccc(F)c(F)c1 | 5.23 | 3.55 | -6.45
30 | Cc1cccc(C)c1NC(=O)CSc1nnc2c3cc(-c4ccccc4)nn3ccn12 | -14.45 | -0.49 | -6.46
31 | Cc1ccc(-c2cc3c4nnc(SCC(=O)Nc5cccc(Cl)c5C)n4ccn3n2)cc1 | -0.41 | 0.76 | -8.53
32 | CCCCn1c(=O)c2sccc2n2c(=O)n(CC(=O)c3ccc(OC)cc3)nc12 | 1.02 | 4.16 | -36.83
33 | CC(C)CCn1c(=O)c2sccc2n2c(=O)n(CC(=O)N3CCC(Cc4ccccc4)CC3)nc12 | -9.97 | 0.93 | -41.06
34 | Cc1nnc2ccc(S(=O)(=O)N(CC(=O)OC(C)(C)C)c3ccc4c(c3)OCO4)cn12 | 6.34 | 5.98 | -4.94
35 | COc1cc(OC)c(NC(=O)Cn2nc3ccc(Sc4ccc(C)cc4)nn3c2=O)cc1Cl | -1.47 | 29.33 | -7.45
36 | CCOc1ccc(NC(=O)Cn2nc3ccc(SCc4ccc(Cl)cc4)nn3c2=O)cc1 | 7.43 | 15.3 | -13.71
37 | O=c1c2sccc2n2c(=O)n(Cc3cccc(Br)c3)nc2n1Cc1cccs1 | -22.43 | 62.43 | -21.53
38 | Cc1ccc(-c2cc3c4nnc(CCC(=O)NCc5ccc(F)c(Cl)c5)n4ccn3n2)cc1C | 10.99 | 2.11 | -43.73
39 | Cc1ccc(CN(c2cc(C)cc(C)c2)S(=O)(=O)c2cccn3c(C)nnc23)cc1 | 1.08 | -0.03 | -12.99
40 | Cc1cc2nn(CC(=O)NCc3ccccc3)c(=O)n2c(-c2ccc(C(F)(F)F)cc2)n1 | -2.81 | 22.82 | -6.62
41 | O=C(CSc1nnc2ccc(C(=O)NCc3ccccc3)cn12)Nc1ccccc1Br | 13.28 | 5.15 | -20.85
42 | Cc1c(Cl)cccc1-n1ccn2c(=O)n(Cc3ccc(Cl)cc3)nc2c1=O | 2.87 | 1.02 | -15.09
43 | CC(C)c1nnc2c(SCC(=O)Nc3cccc(Cl)c3)nc3ccccc3n12 | 10.95 | 2.12 | -14.08
44 | COc1cccc(-n2ccn3c(SCC(=O)Nc4cccc(F)c4)nnc3c2=O)c1 | 0.65 | 10.45 | -5.71
45 | Cc1ccc(C)c(CSc2nnc3c(=O)n(-c4ccc(Br)cc4)ccn23)c1 | 7.74 | 3.39 | -4.05
46 | Cc1ccc(NC(=O)Cn2nc3c(SC4CCCCC4)nccn3c2=O)c(Br)c1 | 3.74 | 0.73 | -7.42
47 | O=S(=O)(c1ccc2nncn2c1)N(Cc1ccccc1F)c1ccc2c(c1)OCO2 | 9.89 | 1.66 | -6.91
48 | CC(C)Cn1c(=O)c2sccc2n2c(=O)n(CC(=O)N3CCC(Cc4ccccc4)CC3)nc12 | -9.43 | 0.45 | -94.76
49 | O=C(CSc1nnc2c(=O)n(Cc3ccc(F)cc3)ccn12)NC1CCCC1 | 8.75 | 5.19 | -22.84
50 | COc1ccc(NC(=O)Cn2nc3ccc(SC(C)(C)C)nn3c2=O)cc1OC | 16.54 | -0.86 | -14.12
